# Measured values taken from PubChem BioAssay (NCATS).
# A number with no mark means an inactive call. Inconclusive results are not listed. Where a call stands in place of a potency, no number is given. Active and inactive are the calls of the source. Unless noted, calls follow the shape of the dose curve; as a rule, active = well fitted curve in the direction sought with a large enough effect; inconclusive = small, poorly fitted or top-dose-only effect, or another doubt; inactive = no such curve, though single readings can be large; an effect the other way counts as inactive or inconclusive.
# Key:
# [1] = biological target: 3',5'-cyclic-AMP phosphodiesterase 4B (Homo sapiens) (UniProt Q07343); experiment: qHTS Assay for Inhibitors of PDE-IV (AID 607; active = well fitted activation curve with a large enough effect in the main read-out, with a control signal flat, not every such curve was filed as active)
# Outline: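 HEK293 ACTOne cells with CNG channel (1000/well), endogenous PDE4; membrane potential dye, compounds up to 22.9 uM final. Fluorescence Ex 535/Em 590; RO 20-1724 (100 uM final) as reference.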
# [2] = Cell Viability - Mesenchymal (AID 546);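 also: cells exposed to compound for 40 hours before reading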
# Outline: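 Human kidney mesenchymal cells from normal renal glomeruli, 1000 cells/well, rested 5 hr at 37 °C, then treated 40 hr at 37 °C in complete medium. Cellular ATP read by CellTiter-Glo luminescence; AC50 from Hill-equation fits.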
# [3] = Cellular Toxicity (caspase-3) HepG2 (AID 654); also: potency is read from the fitted curve at half-maximal effect;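 as to caspase-3 activation: cells exposed to compound for 16 hours before reading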
# Outline: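 Cells plated 5 hr at 37 °C, compound added, incubated 16 hr at 37 °C. Caspase-Glo 3/7 reagent followed, 20 min at room temperature, then luminescence read. Activation scored as signal increase; AC50 from Hill fit.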
# [4] = Cellular Toxicity (caspase-3) Jurkat (AID 655); settings: Jurkat caspase-3 activation, luminescence; caspase-3 activation: at 92.2 µM (top of the series), DMSO = 0%, tamoxifen = 100%;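 also: cells exposed to compound for 16 h at 37 °C before reading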; also: potency is read from the fitted curve at half-maximal effect
# Outline: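 Caspase 3/7 activation is scored as increased luminescence in Jurkat cells cultured with compound for 16 hours in complete medium. AC50 values come from Hill fits of qHTS concentration-response data normalized to DMSO and 100 uM tamoxifen controls.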
# [5] = Cellular Toxicity (caspase-3) HUV-EC-C (AID 656)
# Outline: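 Read-out: luminescence proportional to caspase 3/7 activity, measured 20 min after adding Caspase-Glo 3/7 reagent. Cells (HUV-EC-C) had received compound for 16 hr at 37°C. Increases relative to DMSO and 100 uM tamoxifen gave concentration-response AC50 values.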
# [6] = Cellular Toxicity (caspase-3) SHSY5Y (AID 657);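 also: cells exposed to compound for 16 hours at 37 °C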; also: potency is read from the fitted curve at half-maximal effect
# Outline: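 Cells plated and incubated 5 h at 37 °C, dosed over a concentration range, incubated 16 h, then given Caspase-Glo 3/7 reagent for 1 h at room temperature before luminescence reading. Staurosporine (10 uM) defined full stimulation.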
# [7] = Cellular Toxicity (caspase-3) BJ (AID 658)
# Outline: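 BJ human foreskin fibroblasts, 1000 cells/well, treated 16 hours at 37 °C in complete medium; caspase 3/7 activity by Caspase-Glo luminescence after 1 hr at room temperature. Normalized to DMSO and 10 uM staurosporine; AC50 from Hill fits.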
# [8] = Cellular Toxicity (caspase-3) MRC-5 (AID 659)
# Outline: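 MRC-5 human normal lung fibroblasts, 1500 cells/well, treated 16 h at 37 °C in complete medium. Caspase 3/7 measured by Caspase-Glo luminescence after 1 h at room temperature. Normalized to DMSO and 10 uM staurosporine; AC50 from Hill fit.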
# [9] = Cellular Toxicity (caspase-3) Mesangial (AID 660);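 also: cells exposed to compound for 16 h before the caspase read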
# Outline: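 Mesangial cells, 1000/well, 5 h settle at 37 °C; compound 16 h, 37 °C; Caspase-Glo 3/7 reagent 20 min RT; luminescence. Norm.: DMSO = 0%, tamoxifen 100 uM = 100%. AC50, Hill fit.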
# [10] = Cellular Toxicity (caspase-3) SK-N-SH (AID 661)
# Outline: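 Human neuroblastoma SK-N-SH, 1500 cells/well, 5 hr pre-incubation, then compound 16 hr, 37 °C. Caspase-Glo 3/7 reagent, 1 hr RT, luminescence. Norm. to DMSO/10 uM staurosporine; Hill-fit AC50.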
# Chain of 3',5'-cyclic-AMP phosphodiesterase 4B (Homo sapiens) (Q07343 whole entry, looked up): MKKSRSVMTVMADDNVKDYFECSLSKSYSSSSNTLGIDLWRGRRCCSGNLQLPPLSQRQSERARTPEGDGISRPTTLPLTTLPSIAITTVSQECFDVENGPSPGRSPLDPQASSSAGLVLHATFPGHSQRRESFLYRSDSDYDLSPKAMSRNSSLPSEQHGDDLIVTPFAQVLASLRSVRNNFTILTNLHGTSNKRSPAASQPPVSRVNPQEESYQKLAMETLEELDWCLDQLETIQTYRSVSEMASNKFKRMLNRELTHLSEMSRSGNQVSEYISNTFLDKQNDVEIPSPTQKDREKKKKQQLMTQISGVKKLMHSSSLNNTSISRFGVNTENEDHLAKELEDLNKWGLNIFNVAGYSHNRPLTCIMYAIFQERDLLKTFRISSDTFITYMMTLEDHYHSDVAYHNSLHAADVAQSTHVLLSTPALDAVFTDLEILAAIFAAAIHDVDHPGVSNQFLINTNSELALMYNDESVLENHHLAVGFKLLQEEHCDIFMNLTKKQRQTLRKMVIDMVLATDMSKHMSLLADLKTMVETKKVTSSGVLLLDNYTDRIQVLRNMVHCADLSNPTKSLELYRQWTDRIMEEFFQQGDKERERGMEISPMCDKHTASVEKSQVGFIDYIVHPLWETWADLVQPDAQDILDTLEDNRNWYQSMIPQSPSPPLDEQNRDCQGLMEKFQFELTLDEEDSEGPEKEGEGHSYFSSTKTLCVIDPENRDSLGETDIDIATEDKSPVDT
compound,measurement,setting,value
Cc1ncc(CNC(=O)N(CCCl)N=O)c(N)n1,outcome,[1],inactive
O=[N+]([O-])c1cc([As](=O)(O)O)ccc1O,outcome,[1],inactive
N#CC(C#N)=Cc1ccc(O)c(O)c1,outcome,[1],inactive
CNCC(O)c1ccc(O)cc1 (stereo unspecified),outcome,[2],inactive
same,Potency,[3],inactive
same,caspase-3 activation,[4],2.25%
same,outcome,[5],inactive
same,Potency,[6],inactive
same,outcome,[7],inactive
same,outcome,[8],inactive
same,outcome,[9],inactive
same,outcome,[10],inactive
CCOP(=S)(OCC)Oc1cc(C)nc(C(C)C)n1,outcome,[2],inactive
same,Potency,[3],inactive
same,caspase-3 activation,[4],1.42%
same,outcome,[5],inactive
same,Potency,[6],inactive
same,outcome,[7],inactive
same,outcome,[8],inactive
same,outcome,[9],inactive
same,outcome,[10],inactive
CCCC(C)(COC(N)=O)COC(=O)NC(C)C (stereo unspecified),outcome,[2],inactive
same,Potency,[3],inactive
same,caspase-3 activation,[4],1.39%
same,outcome,[5],inactive
same,Potency,[6],inactive
same,outcome,[7],inactive
same,outcome,[8],inactive
same,outcome,[9],inactive
same,outcome,[10],inactive
Oc1ccccc1-c1ccccc1,outcome,[2],inactive
same,Potency,[3],inactive
same,caspase-3 activation,[4],82.5% (active)
same,outcome,[5],inactive
same,Potency,[6],inactive
same,outcome,[7],inactive
same,outcome,[8],inactive
same,outcome,[9],inactive
same,outcome,[10],inactive
Cc1ccc(S(=O)(=O)N[C@@H](CCCCN)C(=O)CCl)cc1,outcome,[1],inactive
N[C@@H]1C[C@H]1c1ccccc1,outcome,[1],inactive
c1ccc(C2CC2)c(OCC2=NCCN2)c1,outcome,[1],inactive
NP(N)(=O)NC(=O)c1ccc(F)cc1,outcome,[1],inactive
C#CCN(C)[C@H](C)Cc1ccccc1,outcome,[1],inactive
NN=C(N)N,outcome,[1],inactive
N[C@@H](Cc1ccc(N(CCCl)CCCl)cc1)C(=O)O,Potency,[3],31.6 µM (active)
same,Potency,[4],25.1 µM (active)
same,outcome,[5],inactive
same,Potency,[6],2.51 µM (active)
same,outcome,[7],inactive
same,outcome,[8],inactive
NCC1(CC(=O)O)CCCCC1,outcome,[1],inactive
C[C@]12C/C(=C/O)C(=O)C[C@@H]1CC[C@@H]1[C@@H]2CC[C@@]2(C)[C@H]1CC[C@]2(C)O,outcome,[2],inactive
same,caspase-3 activation,[4],15%
same,outcome,[5],inactive
same,Potency,[6],inactive
same,outcome,[7],inactive
same,outcome,[8],inactive
same,outcome,[9],inactive
same,outcome,[10],inactive
Fc1ccc(C(OCCN2CCN(CCCc3ccccc3)CC2)c2ccc(F)cc2)cc1,outcome,[1],inactive
CCCN1CCC[C@@H]2Cc3[nH]ncc3C[C@H]21,outcome,[1],inactive
Clc1ccc(COC(Cn2ccnc2)c2ccc(Cl)cc2Cl)cc1 (stereo unspecified),caspase-3 activation,[4],99.7% (active)
same,Potency,[6],inactive
same,outcome,[7],inactive
same,outcome,[8],inactive
same,outcome,[9],inactive
same,outcome,[10],inactive
CCCN1CCC[C@@H]2Cc3nc(N)ncc3C[C@H]21,outcome,[1],inactive
COc1ccccc1N1CCNCC1,outcome,[1],inactive
CCN(CC)C(=O)N[C@@H]1C=C2c3cccc4[nH]cc(c34)C[C@@H]2N(C)C1,outcome,[1],inactive
